These results are taken from publication PMC5540273 (PLoS ONE, 2017).

SMILES strings stand for the structures.
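Also: KINOMEscan kinase panel screen.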

For this experiment, the system named is FGFR1. Particulars: concentration: 1 μM, replicates: in singlicate; n = 1.
As to `FC(F)(F)c1ccc(/C=C/c2cncnc2Nc2ccc3[nH]c(Cc4ccccc4)nc3c2)cc1` [GW709199], the “%Inh” value was 20%.

Regarding `CN(C)Cc1ccc(-c2ccc3c(Nc4ccc(Oc5ccccn5)cc4)ccnc3c2)o1` [GW567148], the “%Inh” value is 0%.

As for `Cc1ccc(F)c(C(=O)Nc2cccc(-c3nn4ccccc4c3-c3ccnc(Nc4cccc(F)c4)n3)c2)c1F` [GSK361061], the “%Inh” value worked out at 19%.

Consider `Cc1occc1-c1ncc(OC[C@@H](N)Cc2c[nH]c3ccccc23)cc1-c1ccc2[nH]nc(C)c2c1.O=C(O)C(F)(F)F` [GSK682037], for which the “%Inh” value is recorded as 6%.

With `CN(C)S(=O)(=O)c1cc(-c2ccc3nccc(-c4cccc(S(N)(=O)=O)c4)c3c2)cnc1N` [GSK1669921], the “%Inh” value is listed as 0%.

For `COCCOCCOc1cc2ncc3c4ccc(C#N)cc4[nH]c3c2cc1OC`, the “%Inh” value stood at 0%.

Take `COc1cccc(C2=C(Nc3ccc(Cl)c(C(=O)O)c3)C(=O)NC2=O)c1` [SB-390769]: the “%Inh” value worked out at 8%.

Consider `Oc1cc(Nc2ccnc3cc(I)ccc23)ccc1F` [GW552771], for which the “%Inh” value turned out to be 23%.

Take `Cc1ccc(S(=O)(=O)Nc2ccc(Nc3nccc(Nc4cccc5[nH]ncc45)n3)cc2)cc1` [GSK581271]: the “%Inh” value is 0%.

For the compound `Cc1ccc(C(=O)N2CC[C@@H](O)C2)cc1-n1c(C)cc(OCc2ccc(F)cc2F)c(Br)c1=O`, the “%Inh” value is 80%.

As for `COC(=O)Nc1nc2cc(Oc3ccc(NC(=O)Nc4cc(C(F)(F)F)ccc4F)cn3)ccc2[nH]1.Cl.Cl` [GW681170], the “%Inh” value was 7%.

For the compound `COc1cc(Nc2nccc(N3CCC(NC(=O)c4cc5ccccc5s4)C3)n2)cc(OC)c1OC` (centres unmarked) [GSK1379760], the “%Inh” value stood at 0%.

Turning to `O=C(Nc1cccc(-c2nn3ccccc3c2-c2ccnc(Nc3cccc(F)c3)n2)c1)c1c(F)ccc(F)c1Cl` [GSK357952], the “%Inh” value turned out to be 14%.

For `O=C(Nc1ccccc1F)NC1CCN(c2ccnc(Nc3ccc(F)cc3)n2)CC1` [GSK1379800], the “%Inh” value is 0%.

On to `O=c1[nH]cc(-c2ccc(N3CCOCC3)cc2)c2sc(-c3cn[nH]c3)cc12` [GSK2276055], for which the “%Inh” value is 0%.

Take `COc1cccc(C(=O)Nc2cccc(Oc3ccc4nc(NC(=O)C5CC5)cn4n3)c2)c1`: the “%Inh” value was 22%.

On to `O=C(Nc1cccc(Oc2ccc3nc(NC(=O)C4CC4)cn3n2)c1)c1ccccc1C(F)(F)F`, for which the “%Inh” value amounted to 1%.

Consider `NCCCC(NC(=O)c1cc(Br)c(-c2ccnc3[nH]ccc23)s1)c1ccccc1.O=C(O)C(F)(F)F.O=C(O)C(F)(F)F` (centres unmarked) [GSK1287544], for which the “%Inh” value is given as 52%.

In the case of `COC(=O)Nc1nc2ccc(Oc3ccc(NC(=O)Nc4cc(C(F)(F)F)ccc4F)cc3)cc2n1C.Cl` [GW692089], the “%Inh” value is listed as 2%.

For `COc1cc(Nc2nccc(-c3c(-c4cccc(NC(=O)c5c(F)cccc5F)c4)nn4ncccc34)n2)cc(OC)c1OC` [GSK327238], the “%Inh” value is 66%.

With `CN1CCN(CCCNc2nccc(-c3c(-c4ccc(F)cc4)nn4cc(C(F)(F)F)ccc34)n2)CC1` [GW621581], the “%Inh” value turned out to be 25%.

For the compound `Cc1ccc(C)c(NC(=O)NC2CCN(c3ccnc(Nc4ccc(F)cc4)n3)C2)c1` (centres unmarked) [GSK1379720], the “%Inh” value is 0%.

Turning to `Cc1cccc(Nc2nc(N[C@H]3CCNC3)ncc2C(N)=O)c1.Cl` [GSK2197149], the “%Inh” value is 0%.

Consider `COc1ccc(Nc2nccc(NCCNC(=O)c3cc4ccccc4s3)n2)cc1` [GSK1379896], for which the “%Inh” value is reported as 0%.

Turning to `Nc1ncc(-c2cccnc2)c2scc(-c3ccc4c(c3)CCN4C(=O)Cc3ccccc3)c12` [GSK683281], the “%Inh” value was determined as 31%.

As to `Cl.Cl.NCC(NC(=O)c1cc(-c2ccccc2)c(-c2ccnc3[nH]ccc23)s1)c1ccccc1` (centres unmarked) [GSK1321561], the “%Inh” value stood at 15%.

For `Nc1ncc(-c2ccc3nccc(-c4ccncc4)c3c2)cc1S(=O)(=O)N1CCOCC1` [GSK1627798], the “%Inh” value is reported as 0%.

`CCn1c(-c2nonc2N)nc2c(C#CC(C)(C)O)ncc(OCCCCN)c21.O=C(O)C(F)(F)F.O=C(O)C(F)(F)F` [GSK507274]: the “%Inh” value is recorded as 0%.

As for `Nc1n[nH]c2cnc(-c3ccccc3)cc12` [SB-642124], the “%Inh” value came to 2%.

As to `Cl.c1ccc(-c2ccc3c(Nc4ccc5[nH]ncc5c4)ccnc3c2)nc1` [GW440137], the “%Inh” value came to 14%.

Take `Nc1ncnc2c1nc(-c1ccccc1)n2-c1ccccc1` [SKF-97293]: the “%Inh” value is given as 12%.

`Cn1cc(-c2ccc3c(c2)CCN3C(=O)Cc2cccc(Cl)c2)c2c(N)ncnc21` [GSK2606590]: the “%Inh” value is reported as 23%.
